ADAM10 inh – inhibitors of human ADAM10; O14672; recombinant ADAM10, EDANS/DABCYL FRET peptide cleavage, 3 h; inhibition, % at 7 µM; actives 0.62% (n = 370,000);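 active = inhibition above a per-campaign cutoff equal to the mean of compounds falling between control-based bounds plus 3 SD, cut at about 20% in these data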;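 also: 0% = DMSO wells while the 100% control is not disclosed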
FGF22 binding – FGF22 (human) thermal shift binding. Q9HCT0. AID 651658. recombinant FGF22 thermal shift, SYPRO orange fluorescence; percent of sucrose octasulfate shift, DMSO zero. actives 1.5% (n = 340,000). activity (Tm shift, normalised), % at 9.99 µM;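 active = mean Tm shift, scaled 0 neutral to 100 positive control, at about 1.3% or above, every replicate too, limit read from the data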
Ecoli rRNA inh – inhibitors of bacterial rRNA selective over humanized ribosomes; GFP signal change (wild-type ribosome), % (no concentration beside the values); E. coli WT GFP vs humanized-ribosome RFP mutants, fluorescence, 24 h; stronger effect = lower value; DMSO median 0, no signal -100; AID 720706; actives 1.6% (n = 350,000);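 active = significant combined selectivity score with lowered wild-type GFP, culture density cut under 30%, mutant RFP and density less affected; inactive = any of these conditions unmet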
ADAM17 inh – inhibitors of human ADAM17; P78536; recombinant ADAM17, EDANS/DABCYL FRET peptide cleavage; inhibition, % at 6.95 µM; actives 0.83% (n = 370,000); AID 720648;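 active = inhibition above the mean of compounds lying between control limits plus 3 SD, set per campaign, cut at about 8.5% in these data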;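 also: 0% = DMSO-only wells as the low control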
Target sequence (P78536 215-824 limits assumed): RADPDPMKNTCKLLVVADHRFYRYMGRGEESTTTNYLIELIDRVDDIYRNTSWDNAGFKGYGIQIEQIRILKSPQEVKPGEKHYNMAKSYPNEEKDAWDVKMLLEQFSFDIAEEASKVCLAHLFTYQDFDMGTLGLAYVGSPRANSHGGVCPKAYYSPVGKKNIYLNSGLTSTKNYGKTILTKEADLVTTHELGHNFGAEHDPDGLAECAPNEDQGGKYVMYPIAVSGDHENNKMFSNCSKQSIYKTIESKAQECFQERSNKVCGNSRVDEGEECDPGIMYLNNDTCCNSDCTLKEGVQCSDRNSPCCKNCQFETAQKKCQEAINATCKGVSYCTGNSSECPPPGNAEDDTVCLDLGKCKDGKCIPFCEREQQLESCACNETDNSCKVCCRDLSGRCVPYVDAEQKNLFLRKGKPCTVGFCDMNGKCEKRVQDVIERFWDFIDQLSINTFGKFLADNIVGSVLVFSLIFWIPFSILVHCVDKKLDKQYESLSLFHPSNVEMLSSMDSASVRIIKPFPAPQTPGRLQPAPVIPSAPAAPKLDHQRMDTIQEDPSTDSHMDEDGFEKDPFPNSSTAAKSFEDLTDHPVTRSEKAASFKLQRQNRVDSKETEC
KLK7 zymogen act – proKLK7 (human) activation, primary screen | P49862 | purified proKLK7, EDANS-DABCYL substrate fluorescence; 100% is mature enzyme control, 0% vehicle | activation, % at 7 µM | actives 0.9% (n = 370,000) | AID 652039;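 active = activation above the mean of all tested compounds plus 3 SD, computed per campaign excluding outliers beyond control limits, cut at about 13% in these data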
ADAM10 counter – counter-screen for ADAM17 exosite inhibitors: inhibitors of human ADAM10; AID 743256; shares compounds with ADAM17 inh; inhibition, % at 6.95 µM; actives 47% (n = 2,900); recombinant ADAM10, EDANS/DABCYL FRET peptide cleavage, 3 h;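 active = mean inhibition over the triplicate runs exceeds the activity threshold set in the earlier primary screen, cut at about 20% in these data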;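 also: 0% = DMSO wells and 100% = marimastat wells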
ADAM17 confirm – confirmation of inhibitors of human ADAM17. shares compounds with ADAM17 inh. recombinant ADAM17, EDANS/DABCYL QFRET peptide cleavage. inhibition, % at 6.95 µM. actives 65% (n = 2,900);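 active = mean inhibition across replicates above the hit cutoff set in the primary screen, cut at about 8.5% in these data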;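 also: 0% = DMSO wells and 100% = marimastat wells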
Numbers without * were called inactive. Compounds with a hit are over-represented: about 3.8% of the library has one in this group of screens.

CCCNC(=O)C[C@H]1CC[C@H]2[C@@H](COC[C@@H](O)CN2Cc2ccccc2F)O1 was read as FGF22 binding 0 and Ecoli rRNA inh -4.
`Cc1ccc(C)c(N2N=C(C(=O)Nc3cccc(S(=O)(=O)N4CCCCC4)c3)CCC2=O)c1` gave ADAM10 inh 12, FGF22 binding 0, Ecoli rRNA inh -5, ADAM17 inh 13*, KLK7 zymogen act -1, ADAM10 counter 9 and ADAM17 confirm 6.
Screening Cc1ccc(S(=O)(=O)N2CCCCC2)cc1NC(=O)Cc1c[nH]c2ccccc12 returned ADAM10 inh 4, FGF22 binding 0, Ecoli rRNA inh -1, ADAM17 inh 8.8*, KLK7 zymogen act -1, ADAM10 counter -2 and ADAM17 confirm 1.
Screening CCN(CC)CC(=O)N1CCCC(C(=O)c2ccccc2OC)C1 (centres undefined) returned ADAM10 inh 5, FGF22 binding 0, Ecoli rRNA inh 12, ADAM17 inh 1 and KLK7 zymogen act 0.
Screening Cc1ccc(/C=C/C(=O)Nc2ccc(Oc3ccccc3)cc2)o1 returned ADAM10 inh 18, ADAM17 inh 13*, KLK7 zymogen act 0, ADAM10 counter 14 and ADAM17 confirm 11*.
C[C@H]1CN([C@@H](C)CO)C(=O)c2cc(NC(=O)Nc3ccc(C(F)(F)F)cc3)ccc2O[C@H]1CN(C)CC1CC1 was read as FGF22 binding 1 and Ecoli rRNA inh -1.
Cc1cnc(NC(=O)CSc2ccc(Cl)cc2)s1 was read as ADAM10 inh 9, ADAM17 inh 9.0*, KLK7 zymogen act 0, ADAM10 counter 7 and ADAM17 confirm 7.
Cc1ccc(NC(=O)CNC(=O)CC23CC4CC(CC(C4)C2)C3)c(O)c1 was read as ADAM10 inh 1, FGF22 binding 0, Ecoli rRNA inh 2, ADAM17 inh 16*, KLK7 zymogen act 0, ADAM10 counter 4 and ADAM17 confirm 6.
O=C(COC(=O)c1cccnc1Cl)Nc1cccc(S(=O)(=O)N2CCOCC2)c1 was read as ADAM10 inh -8, FGF22 binding 0, Ecoli rRNA inh -1, ADAM17 inh -4 and KLK7 zymogen act -1.
COc1c(S(=O)(=O)N2CCN(c3ccc(F)cc3)CC2)ccc(Cl)c1Cl was read as ADAM10 inh 16, ADAM17 inh 9.7*, KLK7 zymogen act 1, ADAM10 counter 22* and ADAM17 confirm 14*.
Screening CO[C@H]1CN(C)C(=O)c2ccc(NS(=O)(=O)c3cccc(F)c3)cc2OC[C@H](C)NC[C@H]1C returned FGF22 binding 0 and Ecoli rRNA inh 0.
`NS(=O)(=O)c1ccc(NCc2cc(Cl)ccc2OCc2ccc(F)cc2)cc1` gave ADAM10 inh 16, FGF22 binding -1, Ecoli rRNA inh -34, ADAM17 inh 9.3*, KLK7 zymogen act 0, ADAM10 counter 20 and ADAM17 confirm 12*.
Screening CC1CCC(NC(=O)C(NS(=O)(=O)c2cccc3nsnc23)C(C)C)CC1 (centres undefined) returned ADAM10 inh 1, FGF22 binding 0, Ecoli rRNA inh 2, ADAM17 inh 13*, KLK7 zymogen act 0, ADAM10 counter 5 and ADAM17 confirm 7.
Screening CCCNc1ncnc2onc(C)c12 returned ADAM10 inh 5, FGF22 binding 1, Ecoli rRNA inh 9, ADAM17 inh 9.8*, KLK7 zymogen act 0, ADAM10 counter 11 and ADAM17 confirm 9.
For CC(C)Oc1ccc(C(=O)Nc2ccc(Cl)c(S(=O)(=O)Nc3ccc(Cl)cc3)c2)cc1 the results were ADAM10 inh 18, ADAM17 inh 10*, KLK7 zymogen act 0, ADAM10 counter 26* and ADAM17 confirm 16*.
Cc1noc(C)c1NC(=O)N(C)C[C@@H]1Oc2ccc(NC(=O)c3ccncc3)cc2C(=O)N([C@H](C)CO)C[C@@H]1C was read as FGF22 binding 0 and Ecoli rRNA inh 0.
Screening CN(Cc1ccccc1)C(=O)c1ccc(NC(=O)Cc2ccc(NC(=O)C3CCCN(C(=O)CCc4ccccc4)C3)cc2)cc1 (centres undefined) returned ADAM10 inh 11, Ecoli rRNA inh 2, ADAM17 inh 9.4*, KLK7 zymogen act 1, ADAM10 counter 21* and ADAM17 confirm 11*.
`CC1CCC(NC(=O)c2cnccn2)CC1` (centres undefined) gave ADAM10 inh 3, ADAM17 inh 12*, KLK7 zymogen act 0, ADAM10 counter 3 and ADAM17 confirm 2.
`CN(C)S(=O)(=O)c1cccc(NC(=O)c2ccc(COc3ccccc3)cc2)c1` gave ADAM10 inh 18, FGF22 binding 0, Ecoli rRNA inh -2, ADAM17 inh 9.6*, KLK7 zymogen act 0, ADAM10 counter 24* and ADAM17 confirm 14*.
Cc1cccc(NCC(=O)NNC(=S)Nc2ccccc2)c1 was read as ADAM10 inh 14, FGF22 binding 0, Ecoli rRNA inh -4, ADAM17 inh 12*, KLK7 zymogen act 1, ADAM10 counter 13 and ADAM17 confirm 5.
For COc1ccc(C2CC(c3ccccc3)=NN2C(=O)CN2N=NC3C(=O)N(c4cccc(F)c4)C(=O)C32)cc1 (centres undefined) the results were ADAM10 inh 13, FGF22 binding 1, ADAM17 inh 14*, KLK7 zymogen act -2, ADAM10 counter 9 and ADAM17 confirm 4.
Screening COc1cc2c(cc1OC)C1c3ccc(OC)c(OC)c3OCC1(O)C2 (centres undefined) returned ADAM10 inh -5, FGF22 binding 0, Ecoli rRNA inh 2, ADAM17 inh -4 and KLK7 zymogen act 0.
For Cc1csc(NC(=O)c2cc3c(s2)-c2ccccc2OC3)n1 the results were ADAM10 inh inactive, FGF22 binding 0, Ecoli rRNA inh -24, ADAM17 inh -402 and KLK7 zymogen act -602.
For CCCC#Cc1cnc2c(c1)C(=O)N([C@@H](C)CO)C[C@H](C)[C@@H](CN(C)C(=O)NCCC)O2 the results were FGF22 binding 0 and Ecoli rRNA inh 3.
COc1ccc2c3c([nH]c2c1)[C@@H](CO)N(C(=O)C1CC1)CC31CCN(C)CC1 was read as FGF22 binding 0 and Ecoli rRNA inh 2.
COc1ccc(-c2csc(C(O)c3ccc(OC)cc3)n2)cc1 (centres undefined) was read as ADAM10 inh -16, FGF22 binding 0, Ecoli rRNA inh -35, ADAM17 inh -2 and KLK7 zymogen act 0.
Screening CCC(=O)Nc1ccc2c(c1)C(=O)N(C)C[C@@H](OC)[C@H](C)CN(C(=O)c1ccncc1)[C@@H](C)CO2 returned FGF22 binding 0 and Ecoli rRNA inh 0.
